In the library only some 2.3% were active in any assay of this set; here they are far more common.
IDE cell activ: human IDE activators in live cells, primary screen, fluorescence polarization, HEK cells, FAbeta-B substrate. FAbeta-B cleavage; 0% vehicle, 100% cell-free pure enzyme wells. activation, % at 5.96 µM. hit rate 0.073% among 340,000. AID 493087, 2011;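 active = activation above the mean of all tested compounds plus 3 SD, set per screening campaign, cut at about 17% in these data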
Rpn11 inh: Rpn11 (PSMD14) deubiquitinase inhibitors, primary screen, biochemical, fluorescence polarization, uHTS; 26S proteasome non-ATPase regulatory subunit 14 (Homo sapiens), O00487; human 26S proteasome, Ub4-pepOG fluorescence polarization; 20S core pre-blocked with epoxomicin; inhibition, % at 20 µM; hit rate 0.59% among 360,000;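 active = inhibition at 20 µM, scaled to each plate's controls, above about 33%, limit read from the data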
Rin1-Abl PPI inh: inhibitors of Rin1-Abl protein binding, primary screen, biochemical, TR-FRET | Tyrosine-protein kinase ABL1 (Homo sapiens) + Ras and Rab interactor 1 (Homo sapiens), … | inhibition, % at 7.35 µM | hit rate 0.4% among 360,000 | AID 588664, 2011; in the data active = inhibition above about 5%, passing the limit was not always enough
TPT1 inh: Candida albicans TPT1 enzyme inhibitors, primary screen, biochemical, fluorescence polarization; tRNA 2'-phosphotransferase TPT1 (Candida albicans SC5314); recombinant caTPT1, FP RNA substrate dephosphorylation; inhibition, % at 5 µM; hit rate 0.81% among 300,000;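 active = inhibition above the mean of all tested compounds plus 3 SD, set per screening campaign, cut at about 24% in these data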
IDE cell inh: human IDE inhibitors in live cells, primary screen, fluorescence polarization, HEK cells, FAbetaB substrate; Insulin-degrading enzyme (Homo sapiens), P14735; FAbetaB cleavage; inhibition, % at 5.59 µM; hit rate 0.41% among 320,000;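 active = percent inhibition above the average of all tested compounds plus 3 SD, set per screening campaign, cut at about 16% in these data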;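 also: IDE supplied by intact live HEK cells; FP after avidin binding of uncleaved biotin substrate so inhibition keeps polarization high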
Calb FLC: C. albicans growth inhibition with fluconazole, primary screen, CaCi-2 strain, Alamar Blue fluorescence | growth inhibition, % (no concentration beside the values) | AID 1979, 2009 | C. albicans CaCi-2 (fluconazole-resistant clinical isolate) + fluconazole, 48 h | hit rate 0.57% among 300,000;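 active = growth inhibition above about 58% in most replicates, limit read from the data, passing the limit was not always enough; inconclusive = exactly half the replicates above a set limit; inactive = most replicates below a set limit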;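 also: all wells also contain fluconazole at 8 µg/ml as a sub-toxic cotreatment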
Each line names hits and unclear results; the compound was inactive in the other large screens.

Cn1c(=O)c(NCCc2ccccc2)c2c3c(cccc31)C(=O)c1ccccc1-2	none
COc1cc2c(cc1O)CC[n+]1cc3c(OC)c(OC)ccc3cc1-2	Calb FLC 99
O=C1c2ccccc2-c2onc3ccc(N4CCCC4)c1c23	none (no result: TPT1 inh, IDE cell inh)
Fc1ccc(C2=CC(c3ccc(Br)o3)n3ncnc3N2)cc1 (configuration not stated)	IDE cell inh 92 (no result: Calb FLC)
Cn1c(=O)c2cc(NC(=O)Nc3cccnc3)ccc2n1Cc1cccc(C(F)(F)F)c1	none (no result: IDE cell activ, TPT1 inh, IDE cell inh, Calb FLC)
C#CCOCCOCCOCCNc1nc(N2CCN(C(=O)CCCCCCCCCCNC(=O)[C@@H](CCSC)n3cc(CCO)nn3)CC2)nc(N2CCN(C(=O)CCCCCCCCCCNC(=O)[C@H](CCCN=C(N)N)n3cc(C[C@@H](C)CC)nn3)CC2)n1	IDE cell activ 44.8, Rpn11 inh 117.5, Rin1-Abl PPI inh 26.6 (no result: Calb FLC)
Brc1ccc(C2=CC(c3cccs3)n3ncnc3N2)cc1 (configuration not stated)	IDE cell inh 88
O=S(=O)(Cc1ccc(Cl)cc1)N1CCN(Cc2ccccc2)CC1	Calb FLC 125
C=C(C)COc1ccc(-c2[nH]ncc2Oc2ccc(OC)cc2)c(O)c1	IDE cell activ 21
Cc1ccc(C)c(OCC(=O)O/N=C(\N)c2cccnc2)c1	none
COc1cc2[nH]c3c(N4CCN(c5ccccn5)CC4)ncnc3c2cc1OC	none
c1cnc(SCCOc2ccc3c(c2)CCC3)nc1	Calb FLC 101
C=CCn1c(C2CC2)n[nH]c1=S	none
Cc1nc2ccc(N=NC3=C(O)CC(C)(C)CC3=O)cc2s1	none
O=C(/C=C/c1cccc(Cl)c1)c1ccc([N+](=O)[O-])o1	Calb FLC 88
CCOc1ccc(CNc2ccc(CNc3ncn[nH]3)cc2)cc1	Calb FLC 102
Cc1ccc(NC(=O)CN(C)C(=O)c2cccc(S(=O)(=O)N3CCc4ccccc43)c2)cc1	none (no result: TPT1 inh, Calb FLC)
Cc1cc(C)n2ncc(/C(N)=N/OC(=O)Nc3ccc(Cl)cc3)c2n1	none (no result: IDE cell activ)
O=C(Cc1ccc(Cl)cc1)Nc1ccc(Br)cc1	Calb FLC 42
CCOC(=O)c1sc(NC(=O)C2CC(=O)N(c3ccc(OCC)cc3)C2)nc1C (configuration not stated)	none
COc1cc(/C=C2/C(=O)N(c3ccc(Br)cc3)N=C2C)cc(OC)c1OC	Rin1-Abl PPI inh 15 (no result: TPT1 inh, IDE cell inh)
CC(=O)N(c1ccc2oc(=O)sc2c1)S(=O)(=O)c1cccs1	none
CN1C(=O)c2ccccc2NC(=O)[C@]12O[C@@H]2c1cccc(O)c1	TPT1 inh 24
S=C(N/N=C/c1ccc2ncccc2c1)Nc1ccccc1	Calb FLC 88
O=Cc1ccccc1-n1cccn1	none
CC(=O)Oc1ccc2c(=O)c(-c3nc4ccccc4s3)coc2c1	Calb FLC 89
Cc1onc(-c2c(F)cccc2Cl)c1C(=O)N(C)CCc1ccccn1	none
Cc1cccc(NNC(=O)C(=O)NNc2cccc(C)c2)c1	Calb FLC 100 (no result: IDE cell activ)
O=[N+]([O-])c1ccccc1C=NNc1ccccc1	none (no result: TPT1 inh, IDE cell inh, Calb FLC)
CN(C)c1[nH]c(=O)c(C#N)c2c1CCN2Cc1ccccc1	none
O=C(CCS(=O)(=O)c1ccccc1)Nc1ncc([N+](=O)[O-])s1	Calb FLC 99.1
CC1(C)CCc2cc(-c3ccnc(=S)[nH]3)ccc2O1	IDE cell inh 26
CCCSC1=N/C(=C\c2ccc([N+](=O)[O-])o2)C(=O)S1	Rpn11 inh 53 (no result: TPT1 inh, IDE cell inh, Calb FLC)
CCCCCC1CCC(c2n[nH]c(=S)n2C)CC1 (configuration not stated)	Calb FLC 99
CC(NC(=O)CN1CCOCC1)c1ccccc1 (configuration not stated)	none
COc1ccc(/C=N/Nc2ncnc3c2[nH]c2ccc(C)cc23)c(OC)c1OC	IDE cell inh 39.0 (no result: IDE cell activ)
CCOC(=O)c1[nH]c2ccc(C)cc2c1NC(=O)CN1CCCCC1	none
NC(=O)N/N=C\c1cc(Br)ccc1O	none
Cc1ccc(S(=O)(=O)/N=C2/NC(=O)/C(=C\c3cc(Br)cc(Br)c3O)S2)cc1	Calb FLC 123 (not shown: Rpn11 inh, TPT1 inh, IDE cell inh)
CC(=O)OCC12COC3c4ccccc4OC(C)(CC1C)C3C2C (configuration not stated)	Calb FLC 106
Cc1ccc(NC(=O)NNC(=O)c2cc3ccccc3cc2O)c(C)c1	Calb FLC 82
CCN1/C(=C/c2ccc3ccccc3[n+]2CCCS(=O)(=O)[O-])C=Cc2cc(C)ccc21	none (no result: TPT1 inh, IDE cell inh)
Cc1n[nH]c(C)c1CCNCc1ccc(OCC(O)CN2CCCCC2)cc1 (configuration not stated)	Calb FLC 71
COC(=O)c1cc(C)c(C)cc1NC1OC(CO)C(O)C1O (configuration not stated)	none (no result: TPT1 inh, IDE cell inh, Calb FLC)
COC(=O)Cn1nc(-c2ccccc2)c2ccccc21	Calb FLC 86
Cc1ccc(C#CC[N+](C)(C)CC#Cc2ccccc2)cc1	none
CC(C)(C)C1CCC(OC(=O)C[N+]2(C)CCCCC2)CC1 (configuration not stated)	Calb FLC 78.8
CCN1/C(=C/c2ccc3ccccc3[n+]2CC)C=Cc2ccccc21	Calb FLC 105
CCOC(=O)c1ccc(NC(=O)C2CC(O)CN2S(=O)(=O)c2ccc(C)cc2)cc1 (configuration not stated)	none (no result: TPT1 inh, Calb FLC)
CC(=O)/C(=N\Nc1ccccc1)Sc1cccc2cccnc12	none
O=C(Nc1ncc([N+](=O)[O-])s1)c1cccs1	Calb FLC 108.3
CCC(=O)NC(c1ccc(Cl)cc1Cl)c1ccc2cccnc2c1O (configuration not stated)	Calb FLC 107
COc1ccc(CCNC(=O)c2ccc(Cl)c(S(=O)(=O)N3CCCC3)c2)cc1	none (no result: TPT1 inh, Calb FLC)
CCCC(=O)Nc1nc2ccc(OCC)cc2s1	none
Nn1c(C2CCC2)nc2cc(Cl)ccc2c1=O	none
CC(=O)N1CCC(=NNC(=O)c2cc3ccccc3cc2O)CC1	Calb FLC 82.3
COc1cc(CNc2ncnc3c2[nH]c2ccc(C)cc23)cc(OC)c1	IDE cell inh 55.5
c1ccc(COc2ccccc2CNC23CC4CC(CC(C4)C2)C3)cc1	Calb FLC 95
CC(C(=O)c1ccc(-c2ccccc2)cc1)[n+]1cccc(NC(=O)c2ccccc2)c1 (configuration not stated)	none

Assay outcomes deposited in PubChem by several laboratories.
